{"source": "PubChem BioAssay (NCATS)", "note": "Inconclusive results are not listed. Calls of active or inactive are those of the source. Calls come from the whole dose curve; as a rule, active = well fitted cell-killing curve with a large enough effect; inconclusive = small, poorly fitted or top-dose-only effect; inactive = flat fitted curve, though single readings scatter. Numbered stars: 1 amine (or outer) side, 2 acyl side, 3 side chain; on linkers, the order of the positions; unused ones are H or OH. Bridge positions count the residues as written; N and C are the ends. Square brackets hold non-standard residues; d marks the D form. Peptide text beside a SMILES is read from it. I, II: the chains in the order shown. Actinocin(9to1) = Cc1c2oc3c(C)ccc(C(=O)[*:1])c3nc-2c(C(=O)[*:2])c(N)c1=O; NMeV = CN[C@H](C(=O)O)C(C)C; Sar = CNCC(=O)O", "data": [{"assay": "Cell Viability - LYMP1-002 - Assay at 40 hr (AID 994); note: nearly all actives have a fitted effect of over 60% in size; note: potency is the fitted concentration of half-maximal effect;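 for viability change, negative = cytotoxic: 0% = DMSO only and full inhibition = 92 µM tetraoctylammonium bromide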", "details": "LYMP1-002 lymphoblastoid cell viability; series mostly up to 92.2 µM; viability change, negative = cytotoxic: at the top concentration", "excerpt": "NIH Chemical Genomics Center [NCGC]\nNIH Molecular Libraries Screening Centers Network [MLSCN]\nNational Institutes of Environmental Health Sciences [NIEHS]\nNational Toxicology Program [NTP]\nWe have developed a 1536-well cell-based assay for quantitative high throughput screening (qHTS) against a number of cell lines to determine in vitro cytotoxicity of small molecules. This particular assay uses a human lymphoblastoid cell line (LYMP1-002) purchased from Coriell Institute for Medical Research.\nNCGC Assay Protocol Summary:\nThe CellTiter-Glo luminescent cell viability assay (Promega) is a homogeneous method to measure the number of viable cells in culture. The end point readout of this assay is based on quantitation of intracellular ATP, an indicator of metabolic activity, using the luciferase reaction. Luciferase catalyzes the oxidation of beetle Luciferin to oxyluciferin and light in the presence of ATP. The luminescent signal is proportional to amount of ATP present.\nUsing the CellTiter-Glo luminescent cell viability assay, the amount of cellular ATP was measured in the lymphoblastoid cell line with complete culture medium following compound treatment for 40 hours. The assay was performed in opaque white Kalypsys 1536-well plates. In the screen, tetraoctylammonium bromide was used as positive control. Library compounds were measured for their ability to cause acute toxicity in the cell line, as reflected by a decrease in intracellular ATP levels, in a concentration-dependent manner. […] AC50 values were determined from concentration-response data modeled with the standard Hill equation.\nqHTS protocol for CellTiter Glo lymphoblastoid cellular assay\n[Step] [Parameter] [Value] [Description]\n1. Reagent; 5 uL; 2500 lymphoblastoid cells/well\n2. Time; 5 hr; 37 C incubation\n4. Controls; 23 nL; Tetraoctylammonium bromide 6.4pM to 92 uM\n5. Time; 40 hr; 37 C incubation\n6. Reagent; 5 uL; CellTiter Glo reagent\n7. Time; 30 min; Room Temperature\n8. Detection; Luminescence; Viewlux plate reader\nKeywords: cell viability, cytotoxicity, lymphoblastoid cell line, luminescence, NTPHTS, NTPHTS_NCGC, NIEHS, DSSTox, MLSMR, MLSCN, NIH Roadmap, qHTS, NCGC", "values": [{"smiles": "CCCCCCc1ccc(O)cc1O", "viability change, negative = cytotoxic": "-11.9% (inactive)"}, {"smiles": "Nc1ccc(C(=O)O)cc1", "viability change, negative = cytotoxic": "-1.76% (inactive)"}, {"smiles": "CC(=O)O[C@]1(C(C)=O)CC[C@H]2[C@@H]3C[C@H](C)C4=CC(=O)CC[C@]4(C)[C@H]3CC[C@@]21C", "viability change, negative = cytotoxic": "-14.6% (inactive)"}, {"smiles": "COc1cccc2c1C(=O)c1c(O)c3c(c(O)c1C2=O)C[C@@](O)(C(C)=O)C[C@@H]3O[C@H]1C[C@H](N)[C@H](O)[C@H](C)O1", "Potency": "1 µM (active)"}, {"smiles": "CC(=O)Oc1ccc(C(c2ccc(OC(C)=O)cc2)c2ccccn2)cc1", "viability change, negative = cytotoxic": "-7.92% (inactive)"}, {"smiles": "CN(C)/N=N/c1nc[nH]c1C(N)=O", "viability change, negative = cytotoxic": "0.763% (inactive)"}, {"smiles": "O=C(O)CCCCC(=O)O", "viability change, negative = cytotoxic": "-0.778% (inactive)"}, {"smiles": "CC(C)(C)CC(C)(C)c1ccc(OCCOCC[N+](C)(C)Cc2ccccc2)cc1", "Potency": "39.8 µM (active)"}, {"smiles": "Oc1c(Cl)cc(Cl)cc1Sc1cc(Cl)cc(Cl)c1O", "Potency": "50.1 µM (active)"}, {"smiles": "COc1cccc2c1C(=O)c1c(O)c3c(c(O)c1C2=O)C[C@@](O)(C(=O)CO)C[C@@H]3O[C@H]1C[C@H](N)[C@H](O)[C@H](C)O1", "Potency": "0.794 µM (active)"}, {"smiles": "O=c1ccc2ccccc2o1", "viability change, negative = cytotoxic": "2.16% (inactive)"}, {"smiles": "C[C@]12CC[C@@H]3c4ccc(O)cc4CC[C@H]3[C@@H]1CC[C@@H]2O", "viability change, negative = cytotoxic": "-23.8% (inactive)"}, {"smiles": "Oc1c(I)cc(Cl)c2cccnc12", "Potency": "50.1 µM (active)"}, {"smiles": "CC/C(=C(/CC)c1ccc(O)cc1)c1ccc(O)cc1", "viability change, negative = cytotoxic": "-27.8% (inactive)"}, {"smiles": "O=C1OC(c2ccc(O)cc2)(c2ccc(O)cc2)c2ccccc21", "viability change, negative = cytotoxic": "-1.68% (inactive)"}, {"smiles": "Cc1c2oc3c(C)ccc(C(=O)N[C@@H]4C(=O)N[C@H](C(C)C)C(=O)N5CCC[C@H]5C(=O)N(C)CC(=O)N(C)[C@@H](C(C)C)C(=O)O[C@@H]4C)c3nc-2c(C(=O)N[C@@H]2C(=O)N[C@H](C(C)C)C(=O)N3CCC[C@H]3C(=O)N(C)CC(=O)N(C)[C@@H](C(C)C)C(=O)O[C@@H]2C)c(N)c1=O", "note": "(I: T[dV]P[Sar][NMeV] / II: T[dV]P[Sar][NMeV]; ester I:1-I:C, II:1-II:C; linker I:N-II:N via Actinocin(9to1))", "Potency": "0.0032 µM (active)"}, {"smiles": "CC(O)C(=O)O", "note": "(centres undefined)", "viability change, negative = cytotoxic": "6.09% (inactive)"}, {"smiles": "C=CCc1ccc(O)c(OC)c1", "viability change, negative = cytotoxic": "-2.84% (inactive)"}, {"smiles": "NC(=NCCCCCCN=C(N)/N=C(\\N)Nc1ccc(Cl)cc1)/N=C(\\N)Nc1ccc(Cl)cc1", "Potency": "39.8 µM (active)"}]}]}
